# Bioassay records (PubChem)
# A selection: hits, their analogues and other compounds. The true share with any hit is near 1.2%.
# Statin myotox sup: suppression of simvastatin myotoxicity; C2C12 myotubes + simvastatin, ATP luminescence, 48 h; scaled: DMSO 0, geranylgeraniol control 100; rescue of ATP level, % at 7.49 µM; 0.78% of 330,000 active;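 active means mean ATP rescue above about 67%, or every replicate alone reaching that limit, limit read from the data, passing the limit was not always enough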;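 further: myotubes were challenged with 10 µM simvastatin during compound exposure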
# miR-122 sensor: miR-122 inhibition in Huh7 cells. Huh7 miR-122 Renilla luciferase sensor, 48 h; neutral wells = 0, positive control = 100. activation (reporter increase), % at 12.5 µM. 0.3% of 340,000 active. AID 602342;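 active means mean replicate activation score at least 90 and every replicate individually at or above 90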;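 further: higher luciferase means less miR-122 activity so hits act as miR-122 inhibitors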
# PglD DTNB: PglD (C. jejuni) enzyme inhibition. inhibition, % at 12.5 µM. purified PglD enzyme, DTNB colorimetric CoA detection. 0.098% of 360,000 active; in the data active means inhibition above about 16%, passing the limit was not always enough
# NSD2 inh: NSD2 (human) methyltransferase inhibition; O96028; NSD2 peptide methylation, AlphaScreen, 120 min; inhibition, % at 12.5 µM; 0.54% of 310,000 active; in the data active means inhibition above about 50%
# Hits are given with their value; – = inactive; · = not tested or not shown; [ ] = remark or other dose.
SMILES,Statin myotox sup,miR-122 sensor,PglD DTNB,NSD2 inh
Cc1ccc(NS(=O)(=O)c2cc(Br)cnc2N)cc1C,–,144.2,–,–
C[C@@H]1CN([C@@H](C)CO)S(=O)(=O)c2ccc(C3=CCCC3)cc2O[C@H]1CN(C)C(=O)C1CC1,–,–,·,·
CCCCC(=O)N1CCCC(c2nc3c(nnn3Cc3cc(C)ccc3C)c(=O)[nH]2)C1 (configuration not stated),–,–,–,–
CCCN(C)C[C@H]1Oc2cc(C#CCC3CCCC3)ccc2S(=O)(=O)N([C@H](C)CO)C[C@@H]1C,–,–,–,·
COc1ccccc1CNC(=O)Nc1cccs1,·,–,–,–
Nc1ccc(-n2cnc3cc([N+](=O)[O-])ccc32)cc1,–,–,–,–
CCCNC(=O)N[C@@H]1CC[C@H](CCn2cc(-c3cccc(F)c3)nn2)O[C@@H]1CO,–,·,–,·
CC1=CC(C)(C)N2C(=O)C3(C(C#N)=C(N)OC4=C3C(=O)CC(C)(C)C4)c3c(C)c(C)cc1c32 (configuration not stated),92,–,–,–
Cc1ccc(S(=O)(=O)N2CCN(C(=O)COC(=O)c3cc(C)oc3C)CC2)cc1,98,–,–,–
Cc1noc(C)c1NC(=O)Nc1ccc2c(c1)C(=O)N([C@H](C)CO)C[C@H](C)[C@H](CN(C)C(=O)CCCN(C)C)OCCCC[C@H](C)O2,–,–,–,·
CO[C@H]1CN(C)C(=O)c2cc(NC(=O)Nc3c(C)noc3C)ccc2OC[C@@H](C)N(C)C[C@H]1C,–,·,–,·
C[C@@H]1CN([C@H](C)CO)C(=O)Cc2cc(NS(=O)(=O)c3cn(C)cn3)ccc2O[C@H]1CN(C)Cc1ccncc1,–,–,–,·
C=CCC(O)(CCN1CCCCC1)c1ccccc1 (configuration not stated),88,–,–,–
C[C@H](CO)N1C[C@H](C)[C@@H](CN(C)Cc2ccc3c(c2)OCO3)Oc2ccc(NS(=O)(=O)c3ccc(F)cc3)cc2CC1=O,150,–,–,·
CC/C(O)=C(\C#N)c1nnc2n1CCCCC2,87,–,–,–
O=C(O)c1ccccc1NS(=O)(=O)c1ccc(N/N=C/c2ccc(O)c(O)c2)c([N+](=O)[O-])c1,–,·,·,116
COC(=O)C(CC(C)C)Oc1ccc2c(C)cc(=O)oc2c1 (configuration not stated),·,152.2,–,·
C#CCN1C(=O)C2C(C(=O)NC)C3C=CC2(O3)C1C(=O)NCc1ccc(OC)cc1 (configuration not stated),–,–,–,–
CC(C)(C)c1ccc(Cn2nnc3c(=O)[nH]c(C4CCN(C(=O)Cc5cccs5)CC4)nc32)cc1,112,–,–,–
Cc1noc(C)c1S(=O)(=O)Nc1ccc2c(c1)C(=O)N([C@@H](C)CO)C[C@H](C)[C@H](CN(C)Cc1ccccc1)OCCCC[C@@H](C)O2,·,–,–,·
C[C@@H]1CN([C@@H](C)CO)C(=O)c2cccc(NC(=O)C3CCCCC3)c2O[C@@H]1CN(C)Cc1ccc(C(=O)Nc2ccccc2N)cc1,–,185[16.7 µM],–,·
CCCCCn1c(=O)c(C(=O)c2ccccc2)nc2ccccc21,120.8,–,–,–
CCOc1ccc(OCC)c(S(=O)(=O)N2CCCCC2)c1,–,–,–,–
Cc1ccnc(NC(=O)c2ccc(Cl)c(NC(=O)c3ccccc3F)c2)c1,·,·,·,–
C[C@@H]1CN([C@@H](C)CO)C(=O)c2cc(NC(=O)c3ccccc3)ccc2O[C@@H](C)CCCCO[C@H]1CN(C)S(=O)(=O)c1cccs1,·,–,–,·
SMILES,Statin myotox sup,miR-122 sensor,PglD DTNB,NSD2 inh
N=c1n(-c2ccccc2)c(O)cc(=O)n1-c1ccccc1,123,–,–,–
C[C@@H]1CN([C@H](C)CO)C(=O)c2cc(-c3cccnc3)cnc2O[C@@H]1CN(C)C(=O)c1cccc(F)c1,–,–,–,·
CO[C@H]1CN(C)C(=O)c2cc(NC(=O)Nc3ccccc3F)ccc2OC[C@H](C)NC[C@@H]1C,–,–,–,·
CCOC(=O)CSc1nc2ccccc2c(=O)n1CC1CCC(C(=O)NCc2ccco2)CC1 (configuration not stated),–,138,–,–
C[C@H]1CN([C@@H](C)CO)C(=O)Cc2cc(NS(=O)(=O)c3ccc(F)cc3)ccc2O[C@@H]1CN(C)Cc1ccc2c(c1)OCO2,124,–,–,·
CO[C@@H]1CN(C)C(=O)c2ccc(NC(=O)C3CC3)cc2OC[C@@H](C)N(CCc2ccccc2)C[C@H]1C,–,–,–,·
O=C(NCCOC(=O)c1ccccc1)c1ccc([N+](=O)[O-])cc1,–,–,–,–
C[C@@H]1CCCCO[C@@H](CN(C)Cc2ccc(C(F)(F)F)cc2)[C@H](C)CN([C@@H](C)CO)C(=O)c2cc(NC(=O)c3ccncc3)ccc2O1,121,–,–,·
c1cc(-c2noc(CC3CCCCC3)n2)ccn1,147,–,–,–
C[C@@H]1CN([C@@H](C)CO)C(=O)c2cccc(NC(=O)Nc3ccccc3)c2O[C@@H]1CN(C)Cc1ccc(C(=O)Nc2ccccc2N)cc1,–,140[16.7 µM],–,·
